Experimental data: PubChem BioAssay (NCATS)
Records with an inconclusive call do not appear. Where a call stands in place of a potency, no number is given. The source made the active and inactive calls. Calls follow the shape of the dose curve; as a rule, active = well fitted inhibition curve with a large enough effect; inconclusive = small, poorly fitted or top-dose-only effect; inactive = no such curve, though single readings can be large or run the other way.

Experiment: Primary qHTS for small molecule stabilizers of the endoplasmic reticulum resident proteome: Secreted ER Calcium Modulated Protein (SERCaMP) assay (AID 1508630)
Outline: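 GLuc-SERCaMP-expressing SH-SY5Y cells, pretreated 16 h with compound, are challenged with thapsigargin to empty ER calcium stores; after 4 h, coelenterazine is added directly to the medium and luminescence is imaged.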

SMILES	Potency
C=C1c2cccc(O)c2C(O)=C2C(=O)[C@@]3(O)C(O)=C(C(N)=O)C(=O)[C@@H](N(C)C)[C@@H]3[C@@H](O)[C@H]12	inactive
CC1=C(CC(=O)O)c2cc(F)ccc2C1=Cc1ccc(S(C)=O)cc1 (stereo not given)	inactive
CC(C)(C)c1[nH]cnc1C=c1[nH]c(=O)c(=Cc2ccccc2)[nH]c1=O	inactive
C[C@]12C=CC(=O)C=C1CC[C@@H]1[C@@H]2[C@@H](O)C[C@@]2(C)[C@@H]1CC[C@]2(O)C(=O)CO	inactive
C[C@@H]1CC=CC=CC=CC=C[C@@H](O[C@@H]2O[C@H](C)[C@@H](O)[C@H](N)[C@H]2O)C[C@@H]2O[C@](O)(C[C@@H](O)C[C@@H]3O[C@@H]3C=CC(=O)O1)C[C@H](O)[C@@H]2C(=O)O	inactive
C[C@H](CCC(=O)O)[C@H]1CC[C@H]2[C@H]3[C@@H](CC[C@]12C)[C@@]1(C)CC[C@@H](O)C[C@H]1C[C@@H]3O	inactive
O=C1C(CCC(O)c2ccc(F)cc2)C(c2ccc(O)cc2)N1c1ccc(F)cc1 (stereo not given)	inactive
C=CC[N+]1([C@H]2C[C@H]3[C@@H]4CC[C@H]5C[C@H](O)[C@@H](N6CCOCC6)C[C@]5(C)[C@@H]4CC[C@]3(C)[C@H]2OC(C)=O)CCCC1	inactive
Cc1c(-c2cccc3c(CCCOc4cccc5ccccc45)c(C(=O)O)n(Cc4cccnc4)c23)c(COc2ccc(N3CCN([S+](=O)([O-])N(C)C)CC3)cc2)nn1C	inactive
COc1ccc2ccc(=O)oc2c1CC=C(C)C	inactive
O=C(Nc1ccccc1)Nc1ccc(-c2ccc(C(=O)[C@H]3CCC[C@H]3C(=O)O)cc2)cc1	inactive
CON(C)C(=O)N1N=C(c2cc(F)ccc2F)S[C@]1(CCCN)c1ccccc1	inactive
CC[C@H](NC(=O)[C@H](C)NC)C(=O)N1C[C@@H](O)C[C@H]1Cc1c(-c2[nH]c3cc(F)ccc3c2C[C@H]2C[C@H](O)CN2C(=O)[C@H](CC)NC(=O)[C@H](C)NC)[nH]c2cc(F)ccc12	inactive
CC1(C)C(N(O)C(=O)Nc2ccc(Cl)cc2)N(c2ccc(Cl)cc2)C(=O)N1CC(=O)NN=CC=Cc1ccc([N+](=O)[O-])o1 (stereo not given)	inactive
CCC(=O)OCC(=O)[C@@]1(OC(=O)CC)[C@@H](C)C[C@@H]2[C@H]3CCC4=CC(=O)C=C[C@]4(C)[C@@]3(F)[C@@H](O)C[C@@]21C	inactive
CN1C(=O)C[C@H](C(=O)N[C@@H](Cc2cnc[nH]2)C(=O)N2CCC[C@@H]2C(N)=O)NC1=O	inactive
CCOC(=O)N1CCN([N+]([O-])=NOc2cc(ON=[N+]([O-])N3CCN(C(=O)OCC)CC3)c([N+](=O)[O-])cc2[N+](=O)[O-])CC1	inactive
O=S(=O)(NCCNCC=Cc1ccc(Br)cc1)c1cccc2cnccc12	inactive
O=c1[nH]c(=O)n([C@H]2C[C@@H](O)[C@@H](CO)O2)cc1C(F)(F)F	inactive
Cn1cc(-c2ccc3nnc(Sc4ccc5ncccc5c4)n3n2)cn1	inactive
C[C@H]1[C@H](O)O[C@@H]2O[C@@]3(C)CC[C@@H]4[C@H](C)CC[C@@H]1[C@@]24OO3	inactive
CC1(C)OC2CC3C4CC(F)C5=CC(=O)C=CC5(C)C4C(O)CC3(C)[C@]2(C(=O)CO)O1 (stereo not given in full)	inactive
COC(=O)N1CCN(Cc2cccc(NC(=O)Nc3ccc(C)nc3)c2F)CC1	inactive
Oc1cc(O)cc(C=Cc2ccc(O)c(O)c2)c1	inactive
C[C@@H]1[C@H](C)CC[C@]2(C(=O)O)CC[C@]3(C)C(=CC[C@@H]4[C@@]5(C)CC[C@H](O)C(C)(C)[C@H]5CC[C@]43C)[C@@H]12	inactive
O=C(c1ccc(C=Cc2n[nH]c3ccccc23)cc1)N1CCNCC1	inactive
CN[C@@H]1[C@@H](O)[C@@H](O[C@@H]2[C@@H](O)[C@H](O[C@H]3O[C@H](CN)[C@@H](O)[C@H](O)[C@@H]3O)[C@@H](N)C[C@@H]2NC(=O)[C@@H](O)CN)OC[C@]1(C)O	inactive
CC(=O)OCC(=O)[C@@]12OC(C)(C)O[C@H]1C[C@H]1[C@@H]3C[C@H](F)C4=CC(=O)C=C[C@]4(C)[C@@]3(F)[C@@H](O)C[C@@]12C	inactive
CCCCCCCCCCCCCC(=O)N[C@H](CO)[C@H](O)c1ccc([N+](=O)[O-])cc1	inactive
COc1cc(C=CC(=O)O)ccc1O	inactive
